Measurements taken from PubChem BioAssay (NCI).
Compounds without any hit were thinned out: in the full panel of roughly 83,000, 20% have a hit.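 Method: cells in 96-well plates; compound added at one concentration; 48 h incubation; percent growth measured; values under 10 scored active.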 Values without a mark were called inactive. Calls of active or inactive are those of the source.

How the values were obtained:
Assay in all cases: NCI-60 one-dose screen, 48 h (100 = growth as untreated, 0 = no growth, -100 = all killed)
Conditions in all cases: 10 µM unless noted
[1] = test system: NCI-H23 lung
[2] = test system: NCI-H226 lung
[3] = test system: NCI-H322M lung
[4] = test system: HOP-62 NSCLC
[5] = test system: NCI-H460 lung
[6] = test system: HOP-92 NSCLC
[7] = test system: NCI-H522 lung
[8] = test system: A549/ATCC NSCLC
[9] = test system: 786-0 renal
[10] = test system: COLO 205 colon
[11] = test system: DU-145 prostate
[12] = test system: K-562 leukemia
[13] = test system: MALME-3M melanoma
[14] = test system: MDA-MB-231 breast
[15] = test system: RXF 393 renal
[16] = test system: SF-268 CNS
[17] = test system: SF-295 CNS
[18] = test system: SF-539 CNS
[19] = test system: UACC-257 melanoma
[20] = test system: M14 melanoma

Structure (SMILES) | growth [1] | growth [2] | growth [3] | growth [4] | growth [5] | growth [6] | growth [7] | growth [8] | growth [9] | growth [10] | growth [11] | growth [12] | growth [13] | growth [14] | growth [15] | growth [16] | growth [17] | growth [18] | growth [19] | growth [20]
COc1ccc(-c2nc(N3CCCC3=O)sc2Br)cc1OC | 95.7% | 93.8% | 96.6% | 103% | 108% | 113% | 89.1% | 96.8% | 97.5% | 112% | 114% | 94% | 111% | 93.7% | 89.9% | 104% | 93.5% | 96.9% | 98.5% | 116%
C=C1C(=O)O[C@H]2[C@H]1CC/C(Cn1cc(CNC(=O)/C=C/c3c[nH]c4ccccc34)nn1)=C\CC[C@@]1(C)O[C@@H]21 | 100% | 92.5% | 101% | 104% | 98.1% | 82.9% | 16.4% | 91.6% | 102% | 67.9% | 103% | 23.6% | 98% | 99.7% | 84% | 93.5% | 93.3% | 80.4% | 74.9% | 84.3%
CCOC(=O)c1ccc(NC(=O)N2CC(C)OC(C)C2)cc1 (stereo not given) | 92% | 98.1% | 111% | 91.7% | 104% | 81.2% | 94.6% | 106% | 98.6% | 116% | 111% | 89.9% | 101% | 96.5% | 98.6% | 106% | 98.5% | 95.8% | 106% | 107%
O=C(O)c1cn(C2CC2)c2cc(N3CCN(C(=O)/C=C/c4ccc(Cl)cc4)CC3)c(F)cc2c1=O | 86.8% | 91.5% | 71.5% | 80.8% | 58.7% | 57.4% | 75.1% | 77.4% | 76.4% | 98.9% | 84.4% | 74.2% | 84.6% | 68.1% | 72% | 62.4% | 80.7% | 72.2% | 81.9% | 82.8%
C=C[C@@H]1C[C@H](O)Cc2cc(F)ccc2N1 | 97.4% | 87% | 112% | 88% | 98% | 56.2% | 92.9% | 98% | 100% | 107% | 102% | 102% | 91.7% | 96.1% | 106% | 94% | 101% | 108% | 96.1% | 97%
CCN1C(=O)N(CC)C2C1NN=c1s/c(=C\c3cccnc3)c(=O)n12 (stereo not given) | 44.5% | 49.7% | 47.3% | 53.4% | 7.97% (active) | 101% | 8.92% (active) | 27% | 41.7% | 12.3% | 17% | 9.64% (active) | 61.8% | 46.5% | 0.531% (active) | 49.4% | 11.9% | -13.3% (active) | 68% | 0.469% (active)
COP(=O)(OC)/C(=N\NS(=O)(=O)c1ccc(C)cc1)c1ccccc1 | 91.5% | 89.2% | 102% | 95.5% | 101% | 106% | 126% | 104% | 94.7% | 109% | 106% | 120% | 104% | 119% | 76.6% | 119% | 117% | 95% | 112% | 93.3%
O=C1c2ccccc2-c2ccccc2C1(Cl)Cl | -20.8% (active) | 88.4% | 86.7% | -98% (active) | 4.08% (active) | -78.4% (active) | -88.6% (active) | -21.2% (active) | 103% | 92.3% | -90.6% (active) | -15.4% (active) | -99.4% (active) | -27.5% (active) | -95.6% (active) | -83.8% (active) | -91% (active) | -94.8% (active) | -93% (active) | -69.6% (active)
